The list is not random: actives were taken first. Their share in the collection is about 1.2%.
GC-A act – GC-A (human) enzyme activation; AID 1671463; P16066; HEK293 GC-A cells, cGMP TR-FRET, EC30 ANP; 0% at EC30 ANP, 100% saturating ANP; actives 0.14% (n = 370,000); activation, % at 10 µM; in the data active = activation above about 40%
GC-B act – GC-B (human) receptor activation. HEK293-GC-B cells, CNP EC30, cGMP TR-FRET; 0% at EC30 CNP, 100% saturating CNP. activation, % at 10 µM. actives 0.11% (n = 370,000). AID 1920062;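 active = activation at 10 µM reaching about 35% in either raw or pattern-adjusted values, limit read from the data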
Target sequence (P20594 whole entry, looked up): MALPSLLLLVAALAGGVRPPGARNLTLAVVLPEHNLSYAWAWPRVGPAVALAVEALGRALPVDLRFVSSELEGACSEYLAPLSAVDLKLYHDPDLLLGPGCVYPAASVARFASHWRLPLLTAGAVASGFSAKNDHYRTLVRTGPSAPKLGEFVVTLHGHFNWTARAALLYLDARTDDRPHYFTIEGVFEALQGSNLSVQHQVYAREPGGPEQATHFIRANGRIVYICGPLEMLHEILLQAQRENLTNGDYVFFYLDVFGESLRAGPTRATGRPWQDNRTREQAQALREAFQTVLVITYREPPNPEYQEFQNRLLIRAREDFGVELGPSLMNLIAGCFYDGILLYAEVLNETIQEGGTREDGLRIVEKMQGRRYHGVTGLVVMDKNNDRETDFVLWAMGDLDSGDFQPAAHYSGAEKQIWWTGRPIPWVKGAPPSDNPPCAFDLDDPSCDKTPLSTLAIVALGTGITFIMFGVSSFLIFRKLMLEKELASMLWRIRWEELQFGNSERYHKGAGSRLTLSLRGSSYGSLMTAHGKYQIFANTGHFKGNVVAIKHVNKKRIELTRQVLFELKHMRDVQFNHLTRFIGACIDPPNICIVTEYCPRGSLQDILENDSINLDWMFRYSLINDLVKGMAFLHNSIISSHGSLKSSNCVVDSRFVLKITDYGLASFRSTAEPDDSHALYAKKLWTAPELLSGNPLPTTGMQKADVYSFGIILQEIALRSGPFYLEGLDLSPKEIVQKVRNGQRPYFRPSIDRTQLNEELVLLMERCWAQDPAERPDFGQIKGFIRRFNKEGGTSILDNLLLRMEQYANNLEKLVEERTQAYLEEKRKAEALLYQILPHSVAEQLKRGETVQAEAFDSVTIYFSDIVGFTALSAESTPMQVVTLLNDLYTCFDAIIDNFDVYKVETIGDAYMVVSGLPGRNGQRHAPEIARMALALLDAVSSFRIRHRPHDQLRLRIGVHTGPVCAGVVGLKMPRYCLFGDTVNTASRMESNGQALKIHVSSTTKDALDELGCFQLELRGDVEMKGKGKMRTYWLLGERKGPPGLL
MsrA act – activators of bovine methionine sulfoxide reductase A; purified bovine MsrA, absorbance read-out; activation, % at 10.6 µM; actives 0.3% (n = 360,000); AID 602163; in the data active = activation above about 7.5%;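 note: 0% = vehicle and 100% = reference activator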
MsrA inh – inhibitors of bovine MsrA | purified bovine MsrA, absorbance read-out | inhibition, % at 15.5 µM | actives 0.75% (n = 360,000); in the data active = inhibition above about 4.5%;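 note: 0% = vehicle wells with enzyme and 100% = reference inhibitor wells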
MsrA act confirm – confirmation of bovine methionine sulfoxide reductase A activators. shares compounds with MsrA act. actives 12% (n = 1,000). activation, % at 10.6 µM. purified bovine MsrA, absorbance read-out; in the data active = activation above about 4%;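 note: enzyme coupled to thioredoxin and thioredoxin reductase with NADPH; 0% = vehicle wells and 100% = reference activator wells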
The depositor's hits bear a star; x = no result given.

SMILES | GC-A act | GC-B act | MsrA act | MsrA inh | MsrA act confirm
COc1ccc(CNS(=O)(=O)CC2NCc3cc(OC)ccc32)cc1 (configuration not stated) | -3 | -6 | x | x | x
O=C(NCc1ccccc1)C1=C[C@H](c2ccc3c(c2)OCO3)C[C@H](OCc2ccc(CO)cc2)O1 | -1 | -5 | 0 | 0 | x
CCCCOc1ccccc1C1NC(=O)NC(C)=C1C(=O)OCc1ccco1 (configuration not stated) | x | x | 8.9* | 1 | 0
Cc1nc2c3cc(F)ccc3n(Cc3ccc(F)cc3)c2s1 | 8 | 8 | -7 | 1 | x
CC(=O)c1c(C)n(-c2ccc(Cl)cc2)c2ccc(O)cc12 | 22 | 3 | 7.8* | -1 | 0
C=CCN1C(=O)c2ccccc2C1(O)Cc1ccccc1 (configuration not stated) | 6 | 0 | 11* | 0 | -4
CC(Sc1cnc2ccccc2n1)C(=O)O (configuration not stated) | 18 | 11 | -3 | 3 | x
COc1ccc(CN(CCN2CCOCC2)C(=O)c2ccc(F)cc2Cl)cc1OC | 3 | -7 | x | x | x
Cc1cc(NC(=O)CSc2nc(-c3ccco3)cc(C(F)(F)F)n2)no1 | -1 | -2 | -7 | 1 | x
S=c1[nH]c2cc(Cl)ccc2s1 | -4 | -7 | 12* | 1 | 4.8*
CCCC(=O)Nc1ccc(C(=O)COC(=O)C2=COCCO2)cc1 | 3 | 8 | 8.1* | 0 | 0
Cc1cc(=O)[nH]c(SCC(=O)N2CCc3ccccc3C2)n1 | -1 | -4 | 9.5* | -2 | 1
O=C1C(O)=CC(=C(c2ccccc2)c2ccccc2)c2ccccc21 | -10 | 4 | 9.8* | 0 | 2
CC1CC1C(=O)N1CCC(Oc2cccnc2)CC1 (configuration not stated) | 1 | 2 | x | x | x
CCOc1cc(/C=N/N=C2/NC(=O)C(CC(=O)O)S2)ccc1OCc1ccc(Cl)cc1 (configuration not stated) | -1 | 4 | -7 | 3 | x
O=C(CSc1ncnc2c1oc1ccccc12)Nc1cccc(Cl)c1 | 0 | 3 | 0 | 0 | x
O=c1cc(N2CCC3(CC2)OCCO3)[nH]c(=O)n1C1CCCCC1 | 2 | 0 | 9.6* | -1 | -2
O=C(OCc1cn(Cc2ccc(F)c(F)c2)nn1)N1CCOCC1 | -2 | -2 | x | x | x
CCOC(=O)C1=C(CSc2nc3c(cc2C#N)CN(C)CC3)OC(N)=C(C#N)C1c1ccc(Cl)cc1 (configuration not stated) | -5 | -1 | 9.6* | 0 | -2
CCN(CC)c1ccc2nc3ccccc3[n+](CC)c2c1 | x | x | 34* | x | 19*
NC(=O)c1ccc(NC(=O)CSc2nnc(C3CCCCC3)n2N)cc1 | 1 | 3 | -5 | 0 | x
Cc1cc(/C=C(\C#N)C(=O)Nc2ccccc2)c(C)n1-c1ccc(C(=O)O)cc1 | 0 | -6 | -6 | 1 | x
COc1cccc(/C=N/NC(=O)c2cnccn2)c1 | -3 | 8 | -8 | 0 | x
COCCCn1c(=O)c2ccccc2n2c(=S)[nH]nc12 | 0 | -6 | 9.8* | -1 | 5.4*
Cc1ccc(C)c(NS(=O)(=O)c2cc(C(=O)N3CCc4ccccc4C3)ccc2Cl)c1 | -8 | 2 | 8.2* | 0 | -2
SMILES | GC-A act | GC-B act | MsrA act | MsrA inh | MsrA act confirm
COc1nccc(C(F)(F)F)c1C(=O)NC(=O)Nc1ccccc1 | -3 | -8 | 9.5* | 1 | 2
O=C1C=C(Nc2ccccc2O)c2ccccc2C1=O | x | x | 9.3* | 2 | 6.1*
Cc1ccc(C(=O)N=c2sccn2C)cc1C | 0 | 3 | 4 | 2 | x
N#Cc1ccccc1OCCCN1CCC(C(O)(c2ccccc2)c2ccccc2)CC1 | -30 | -15 | 8.3* | -1 | -2
COc1ccc(/C=C2\CC3(OC(=O)c4cccc(F)c4)CCCN2C3)cc1 (configuration not stated) | -1 | -20 | x | x | x
COc1ccc(C(=O)CCS(=O)(=O)c2ccc(C)cc2)cc1 | 9 | -2 | -4 | 0 | x
COc1ccc(O)c(/C=N/NC(=O)CCC(=O)Nc2ccc(F)cc2)c1 | 3 | 2 | 7.9* | 1 | -3
COC(=O)c1cccc(OC[C@@H](O)CN2CCC(C(O)(c3ccccc3)c3ccccc3)CC2)c1 | -16 | -16 | x | x | x
O=C(COC(=O)c1ccc([N+](=O)[O-])s1)Nc1ccc(F)cc1 | -1 | 5 | 20* | 2 | 9.1*
Cc1cc2nc[nH]c2cc1[N+](=O)[O-] | 3 | 3 | -1 | 0 | x
